Active and inactive are the calls of the source. How the calls were made is not given here.
What follows are molecules tested on Aerobactin synthetase IucA (Klebsiella pneumoniae hvKP1) (assay: IucA enzyme inhibition, primary screen, biochemical, Spectrum library (AID 1346200;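 further: 100% = wells without compound and 0% = wells lacking enzyme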)). Conditions: malachite green pyrophosphate, A620, at 8 µM, active compounds read low.

Row | Compound | activity remaining
1 | Cc1ccnc(NS(=O)(=O)c2ccc(N)cc2)n1 | 122% (inactive)
2 | CO[C@@]1(NC(=O)C(C(=O)O)c2ccc(O)cc2)C(=O)N2C(C(=O)O)=C(CSc3nnnn3C)CO[C@@H]21 (stereo not given in full) | 102% (inactive)
3 | COc1ccc(C2Sc3ccccc3N(CCN(C)C)C(=O)C2OC(C)=O)cc1 (stereo not given) | 114% (inactive)
4 | COc1c(Cl)ccc(Cl)c1C(=O)O | 108% (inactive)
5 | COC(=O)[C@H](c1ccccc1Cl)N1CCc2sccc2C1 | 119% (inactive)
6 | CN(C)CCOC(=O)C(c1ccccc1)C1(O)CCCC1 (stereo not given) | 115% (inactive)
7 | CC(C)(Oc1ccc(Cl)cc1)C(=O)O | 122% (inactive)
8 | COc1c2ccoc2cc2oc(C)cc(=O)c12 | 108% (inactive)
9 | CC(=O)OC1CCC2C3CCc4cc(O)ccc4C3CCC12C (stereo not given) | 123% (inactive)
10 | CN(C)CCc1c[nH]c2ccc(CS(=O)(=O)N3CCCC3)cc12 | 128% (inactive)
11 | O=C(O)c1ccccc1O | 121% (inactive)
12 | CS(=O)(=O)c1ccc(C2=C(c3ccccc3)C(=O)OC2)cc1 | 87.7% (inactive)
13 | O=C(O)c1cc(=O)c(O)c2c(O)c(O)ccc2c1 | 90.4% (inactive)
14 | C/C=C/C(=O)N(CC)c1ccccc1C | 112% (inactive)
15 | Nc1nc2ncc(=O)[nH]c2c(=O)[nH]1 | 121% (inactive)
16 | Cc1onc(-c2c(Cl)cccc2Cl)c1C(=O)N[C@@H]1C(=O)N2[C@@H]1SC(C)(C)[C@@H]2C(=O)O | 121% (inactive)
17 | C[C@H](CCC(=O)O)[C@H]1CCC2C3C(CC[C@@]21C)[C@@]1(C)CC[C@@H](O)C[C@H]1C[C@@H]3O (stereo not given in full) | 105% (inactive)
18 | CC12CC[C@H](CC1=O)C2(C)C | 104% (inactive)
19 | CC[C@H]1OC(=O)[C@H](C)[C@@H](O[C@H]2C[C@@](C)(OC)[C@@H](O)[C@H](C)O2)[C@H](C)[C@@H](O[C@@H]2O[C@H](C)C[C@H](N(C)C)[C@H]2O)[C@](C)(O)C[C@@H](C)/C(=N\OCOCCOC)[C@H](C)[C@@H](O)[C@]1(C)O | 118% (inactive)
20 | CCOC(=O)OC(C)OC(=O)C1N2C(=O)C(NC(=O)[C@H](N)c3ccccc3)C2SC1(C)C (stereo not given in full) | 104% (inactive)

Row | Compound | activity remaining
21 | CC(=O)O[C@H]1CCC2(C)C3=C(CCC2C1(C)C)[C@@]1(C)CC[C@@H](C(C)CCC=C(C)C)[C@]1(C)CC3 (stereo not given in full) | 109% (inactive)
22 | COc1ccc(C(=O)CC(=O)O)c2c1C=CC(C)(C)O2 | 108% (inactive)
23 | NCC1CCC(C(=O)O)CC1 (stereo not given) | 102% (inactive)
24 | Cc1ccc2c(c1)CC[C@H]1CC(=O)CC[C@]21C | 112% (inactive)
25 | Cc1ncc([N+](=O)[O-])n1CCO | 75.6% (inactive)
26 | NC(=O)N/N=C/c1ccc([N+](=O)[O-])o1 | 94.6% (inactive)
27 | C[C@@H]1OC(O[C@H]2[C@H](OC(=O)[C@]34CCC(C)(C)CC3C3=CCC5[C@@]6(C)CC[C@H](OC7O[C@@H](C)[C@H](O[C@@H]8OC[C@@H](O)[C@H](O)[C@H]8O)[C@@H](O)[C@H]7O)C(C)(C)C6CC[C@@]5(C)[C@]3(C)CC4O)OC[C@H](O)[C@H]2O)[C@H](O)[C@H](O)[C@H]1O[C@@H]1O[C@H](CO)[C@@H](O)[C@H](O)[C@H]1O (stereo not given in full) | 99.8% (inactive)
28 | C[C@]12CCC3c4ccc(OC(=O)c5ccccc5)cc4CCC3C1CCC2=O (stereo not given in full) | 116% (inactive)
29 | Cc1cc(O)c(C=O)c(O)c1C(=O)O | 124% (inactive)
30 | O=C(NC(Cc1cc(=O)[nH]c2ccccc12)C(=O)O)c1ccc(Cl)cc1 (stereo not given) | 106% (inactive)
31 | COc1cc(C(=O)NCCCCCC(=O)O)cc(OC)c1OC | 120% (inactive)
32 | O=C(O)c1cn(-c2ccc(F)cc2)c2cc(N3CCNCC3)c(F)cc2c1=O | 118% (inactive)
33 | COc1ccc(-c2cc(=O)c3c(O)cc(OC)c(OC)c3o2)c(OC)c1 | 94.3% (inactive)
34 | CCOC(=O)NNc1nncc2ccccc12 | 118% (inactive)
35 | O=C(O)CN1C(=O)c2cccc3cccc(c23)C1=O | 111% (inactive)
36 | N[C@@H](C(=O)O)[C@@H](O)[C@H](O)[C@H](O)CO | 120% (inactive)
37 | Cc1ccc(C(C)C)cc2c(C)ccc1-2 | 121% (inactive)
38 | C=C1CCC2C(CC2(C)C)C(=O)CCC1O (stereo not given) | 116% (inactive)
39 | OCC(S)CS (stereo not given) | 91.4% (inactive)
40 | C/C=C/CC(C)C(O)C1C(=O)NC(CC)C(=O)N(C)CC(=O)N(C)C(CC(C)C)C(=O)NC(C(C)C)C(=O)N(C)C(CC(C)C)C(=O)NC(C)C(=O)NC(C)C(=O)N(C)C(CC(C)C)C(=O)N(C)C(CC(C)C)C(=O)N(C)C(C(C)C)C(=O)N1C (stereo not given) | 113% (inactive)
